# Several values for one entry are separate records, joined by “and”; a condition that tells them apart may be missing. Identical values can stand only once. This is part of a sample that, as a whole, favours compounds with a hit. Of some 83,000 tested, about 20% had one in any assay.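 Growth was measured after 48 h exposure to one concentration of compound in 96-well plates. Values under 10 count as active.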 Activity calls are given as the source filed them.
# Assays:
# Assay in all cases: NCI-60 one-dose screen, 48 h (100 = growth as untreated, 0 = no growth, -100 = all killed)
# Conditions in all cases: 10 µM unless noted
# SK-MEL-2 melanoma = tested on: SK-MEL-2 melanoma
# EKVX NSCLC = tested on: EKVX NSCLC
# SN12C renal = tested on: SN12C renal
# UO-31 renal = tested on: UO-31 renal
# TK-10 renal = tested on: TK-10 renal
# ACHN renal = tested on: ACHN renal
# CAKI-1 renal = tested on: CAKI-1 renal
# A498 renal = tested on: A498 renal
# CCRF-CEM leukemia = tested on: CCRF-CEM leukemia
# MOLT-4 leukemia = tested on: MOLT-4 leukemia
# SR leukemia = tested on: SR leukemia
# RPMI-8226 leukemia = tested on: RPMI-8226 leukemia
# OVCAR-8 ovarian = tested on: OVCAR-8 ovarian
# OVCAR-5 ovarian = tested on: OVCAR-5 ovarian
# OVCAR-4 ovarian = tested on: OVCAR-4 ovarian
# SK-OV-3 ovarian = tested on: SK-OV-3 ovarian
# IGROV1 ovarian = tested on: IGROV1 ovarian
# OVCAR-3 ovarian = tested on: OVCAR-3 ovarian
# HS 578T breast = tested on: HS 578T breast
# NCI/ADR-RES ovarian = tested on: NCI/ADR-RES ovarian
SMILES,growth (SK-MEL-2 melanoma),growth (EKVX NSCLC),growth (SN12C renal),growth (UO-31 renal),growth (TK-10 renal),growth (ACHN renal),growth (CAKI-1 renal),growth (A498 renal),growth (CCRF-CEM leukemia),growth (MOLT-4 leukemia),growth (SR leukemia),growth (RPMI-8226 leukemia),growth (OVCAR-8 ovarian),growth (OVCAR-5 ovarian),growth (OVCAR-4 ovarian),growth (SK-OV-3 ovarian),growth (IGROV1 ovarian),growth (OVCAR-3 ovarian),growth (HS 578T breast),growth (NCI/ADR-RES ovarian)
CC(=O)NC(Cc1ccccc1)C(=O)Oc1ccc2ccccc2c1 (centres undefined),108% (inactive) and 113% (inactive),114% (inactive) and 96.4% (inactive),103% (inactive) and 98.9% (inactive),64.8% (inactive) and 86.6% (inactive),118% (inactive) and 111% (inactive),94.6% (inactive) and 97.4% (inactive),94.8% (inactive) and 98.1% (inactive),130% (inactive) and 97.2% (inactive),100% (inactive) and 86.6% (inactive),111% (inactive) and 102% (inactive),113% (inactive),90.2% (inactive),103% (inactive) and 105% (inactive),108% (inactive) and 93% (inactive),101% (inactive) and 97.6% (inactive),91.5% (inactive),135% (inactive) and 111% (inactive),122% (inactive) and 100% (inactive),98.8% (inactive) and 107% (inactive),98.4% (inactive) and 105% (inactive)
CC(=O)Nc1ccc(O)cc1,95.7% (inactive) and 81.9% (inactive) and 108% (inactive),95% (inactive) and 101% (inactive) and 113% (inactive),90.2% (inactive) and 102% (inactive) and 108% (inactive),84.3% (inactive) and 98% (inactive) and 90% (inactive),87.4% (inactive) and 69.9% (inactive) and 101% (inactive),100% (inactive) and 104% (inactive),98% (inactive) and 94.4% (inactive) and 101% (inactive),100% (inactive) and 102% (inactive) and 94.1% (inactive),88.7% (inactive) and 108% (inactive),102% (inactive) and 100% (inactive),117% (inactive) and 98.7% (inactive),105% (inactive),92.1% (inactive) and 103% (inactive) and 109% (inactive),91.6% (inactive) and 118% (inactive) and 105% (inactive),105% (inactive) and 131% (inactive),114% (inactive) and 115% (inactive) and 91.5% (inactive),107% (inactive) and 114% (inactive),103% (inactive) and 102% (inactive) and 107% (inactive),113% (inactive) and 109% (inactive),101% (inactive) and 93.7% (inactive) and 104% (inactive)
CC1=C(/C=C/C(C)=C/C=C/C(C)=C/C(=O)O)C(C)(C)CCC1,87.5% (inactive) and 94.7% (inactive),84% (inactive) and 92.2% (inactive) and 87.7% (inactive),81% (inactive) and 85.3% (inactive) and 73.8% (inactive),80.9% (inactive) and 64.5% (inactive) and 86.8% (inactive),101% (inactive) and 99.5% (inactive) and 109% (inactive),94.9% (inactive) and 98.9% (inactive) and 94.8% (inactive),81.3% (inactive) and 87% (inactive) and 82.9% (inactive),20.2% (inactive) and 109% (inactive) and 86.7% (inactive),78.5% (inactive) and 92.8% (inactive) and 103% (inactive),59.3% (inactive) and 99% (inactive) and 83.8% (inactive),68.5% (inactive) and 87.1% (inactive) and 68.1% (inactive),31.4% (inactive) and 4.62% (active) and 31.1% (inactive),87% (inactive) and 89.2% (inactive),120% (inactive) and 110% (inactive),86.9% (inactive) and 92% (inactive) and 85% (inactive),72% (inactive) and 90.2% (inactive) and 101% (inactive),99.5% (inactive) and 96% (inactive) and 75.9% (inactive),88.2% (inactive) and 95% (inactive) and 107% (inactive),77.1% (inactive) and 97.4% (inactive) and 75.8% (inactive),90.9% (inactive) and 95% (inactive)
CNc1ccc2nc3ccc(=[N+](C)C)cc-3sc2c1,4.78% (active) and 4.79% (active),40.9% (inactive) and 44.1% (inactive),-22% (active) and -62.5% (active),26.7% (inactive) and 33.7% (inactive),-3.64% (active) and 17.3% (inactive),14.6% (inactive) and -27.6% (active),11.2% (inactive) and 4.64% (active),57.8% (inactive) and 49.1% (inactive),9.67% (active) and 11.8% (inactive),-8.79% (active) and 12.2% (inactive),20.3% (inactive) and 28.5% (inactive),21.3% (inactive) and 8.61% (active),-15.7% (active) and -26.8% (active),-8.49% (active) and -6.9% (active),-14.7% (active),35.2% (inactive) and 18.6% (inactive),3.81% (active) and -25.6% (active),-7.57% (active) and -9.51% (active),–,2.25% (active) and 1.64% (active)
Cn1c(=O)c2[nH]c(CCCCCCCCc3nc4ccccc4[nH]3)nc2n(C)c1=O,79.3% (inactive) and 107% (inactive),42% (inactive) and 55.1% (inactive),81.2% (inactive) and 68% (inactive),73.9% (inactive) and 74.9% (inactive),84% (inactive) and 90.3% (inactive),61.1% (inactive) and 69% (inactive),49.7% (inactive) and 57.9% (inactive),55.7% (inactive) and 78.8% (inactive),69.6% (inactive) and 66.4% (inactive),41% (inactive) and 41.7% (inactive),43.5% (inactive) and 45.4% (inactive),52.2% (inactive),58.9% (inactive) and 69.2% (inactive),106% (inactive) and 91.2% (inactive),23.5% (inactive) and 50.2% (inactive),95.4% (inactive) and 94% (inactive),100% (inactive) and 85.9% (inactive),88.1% (inactive) and 66.6% (inactive),109% (inactive) and 85.6% (inactive),87.6% (inactive) and 94.4% (inactive)
CCOC(=O)C(C(=O)OCC)C(c1ccccc1)N1CCN(c2ccccc2)CC1 (centres undefined),105% (inactive) and 100% (inactive),107% (inactive) and 103% (inactive),98.2% (inactive) and 110% (inactive),73.8% (inactive) and 78.9% (inactive),98.1% (inactive) and 113% (inactive),105% (inactive),112% (inactive) and 98.1% (inactive),139% (inactive) and 107% (inactive),95.9% (inactive),103% (inactive) and 99.1% (inactive),97.9% (inactive) and 101% (inactive),102% (inactive) and 103% (inactive),101% (inactive) and 90.3% (inactive),112% (inactive) and 111% (inactive),102% (inactive) and 113% (inactive),115% (inactive) and 108% (inactive),107% (inactive),123% (inactive) and 120% (inactive),103% (inactive) and 104% (inactive),107% (inactive)
COc1ccc(S(=O)(=O)N2CCOCC2)cc1NC(=O)c1[nH]c(C)c2c1CCCCC2=O,105% (inactive) and 67.5% (inactive),103% (inactive) and 54% (inactive),98.3% (inactive) and 64.4% (inactive),90.5% (inactive) and 32% (inactive),103% (inactive) and 28.5% (inactive),107% (inactive) and 50.6% (inactive),96.6% (inactive) and 15.7% (inactive),93.5% (inactive) and -15.8% (active),111% (inactive) and 58.9% (inactive),104% (inactive) and 65.9% (inactive),113% (inactive) and 64.4% (inactive),104% (inactive) and 21.5% (inactive),99.6% (inactive) and 61.7% (inactive),102% (inactive) and 66.8% (inactive),114% (inactive) and 59.2% (inactive),103% (inactive),108% (inactive) and 47.1% (inactive),111% (inactive) and 68% (inactive),91.8% (inactive) and 23.1% (inactive),107% (inactive) and 79.1% (inactive)
CNC(=O)c1cc(Oc2ccc(NC(=O)Nc3ccc(Cl)c(C(F)(F)F)c3)cc2)ccn1,-42.9% (active),4.85% (active) and -2.85% (active),6.54% (active) and -7.24% (active),-28.5% (active) and -81.1% (active),-11.8% (active) and 25.8% (inactive),5.96% (active) and 0% (active),7.37% (active) and -32.6% (active),-73.7% (active) and -21.1% (active),12% (inactive) and 18.6% (inactive),-1.28% (active) and 25.8% (inactive),-8.61% (active) and 23.9% (inactive),-11.5% (active) and -19.3% (active),5.3% (active) and -16.5% (active),16.6% (inactive) and 15.4% (inactive),26.2% (inactive) and 25.2% (inactive),-20.9% (active) and 12.5% (inactive),-24.8% (active) and -70.7% (active),18.9% (inactive) and 3.16% (active),-8.13% (active),-10.9% (active) and -12.5% (active)

# — PubChem BioAssay (NCI)
